This note sets out measurements from PubChem BioAssay.

Assay [1] is described as follows: inhibitors of PAF-induced NFkB signaling in CF airway cells, dose response, cell-based, uHTS hits, panel, cytotoxicity readout (AID 624344). The following applies: CF bronchial epithelial cells, PAF-induced NFkB reporter inhibition, with PAF, run 1; at 79 µM (top of the series) unless noted.
Assay in assay [2]: as above
Particulars: CF bronchial epithelial cells, PAF-induced NFkB reporter inhibition, with PAF, run 2; at 79 µM (top of the series) unless noted.

Take `O=[N+]([O-])c1cccc(/C=N/Nc2cc(N3CCOCC3)ncn2)c1`: the inhibition was 116% in assay [1] and 102% in assay [2].
As to `O=C(Nc1cccc(Cl)c1)Nc1cc(S(=O)(=O)N2CCCCC2)ccc1Cl`, the inhibition in assay [1] worked out at 117%; in assay [2], 97.2%.
For the compound `CCCCCOC(=O)c1[nH]c2c(c1C)C(=O)CC(c1ccco1)C2` (stereo not given), the inhibition in assay [1] was found to be 75%; in assay [2], 62.8%.
As for `Cc1nc([N+](=O)[O-])c(Sc2nc3ccccc3n2C)n1Cc1ccccc1`, the inhibition in assay [1] is 101%; in assay [2], 115%.
`COCCN1Cc2cccc(C(=O)Nc3cccc(-c4nc5ccccc5[nH]4)c3)c2C1=O`: the inhibition in assay [1] stood at 95.8%; in assay [2], 114%.
In the case of `Cc1ccc(N=Cc2cc3c(cc2O)OC(N)=C(C#N)C3c2ccccc2)cc1` (stereo not given), the values for the inhibition in assay [1] and in assay [2] were 79.8% and 60.7%, respectively.
For `COc1ccc(CN(C(=O)CSc2nnc(-c3c[nH]c4ccccc34)o2)c2ccc(F)cc2)cc1OC`, the figures for the inhibition in assay [1] and in assay [2] were 101% and 103%, respectively.
Regarding `CN1CCC(OC(=O)c2cc3cc(Cl)cc(Cl)c3oc2=O)CC1`, the results for the inhibition in assay [1] and in assay [2] were 108% and 97.8%, respectively.
For `Cc1ccc(C(=O)Nc2cccc(C(F)(F)F)c2)cc1NC(=O)c1ccno1`, the inhibition in assay [1] came to 86.8%; in assay [2], 111%.
For the compound `O=C(COC(=O)c1ccc2[nH]c3c(c2c1)CCCC3)Nc1ccccc1Cl`, the inhibition in assay [1] turned out to be 65.7%; in assay [2], 69.7%.
For the compound `Cc1nc(N)c(C#N)c(-c2cccnc2)c1-c1ccccc1`, the inhibition in assay [1] amounted to 93.9%; in assay [2], 80%.
Regarding `C=C1C(=O)O[C@@H]2[C@H]1CC[C@H](C)[C@]1(O)CCC(=O)[C@@]21C`, the inhibition worked out at 101% in assay [1] and 108% in assay [2].
Regarding `Cc1nc(N2CCC(C(N)=O)CC2)c2c(-c3cccs3)csc2n1`, the inhibition in assay [1] stood at 97.5%; in assay [2], 93.8%.
For the compound `COC(=O)C1=C(C(=O)OC)[C@@H]2N(Cc3ccccc3)c3ccccc3[C@@]23C[C@@H](C(=O)OC)N(C(=O)c2ccc(Br)cc2)C3=N1`, the inhibition in assay [1] came out at 101%; in assay [2], 110%.
Turning to `COc1ccc(-c2ccccc2[C@H]2[C@@H]3C=CC[C@@H](C)[C@@H]3C(=O)N2Cc2ccccc2)cc1`, the inhibition in assay [1] is 102%; in assay [2], 108%.
For `Fc1ccc(Nc2ccnc(Nc3ccc(F)cc3)n2)cc1`, the inhibition in assay [1] stood at 113%; in assay [2], 101%.
For the compound `CC1(Cc2ccc(Cl)cc2)C(=O)Nc2ccc(-c3cccnc3)cc21` (stereo not given), the results for the inhibition in assay [1] and in assay [2] were 107% and 102%, respectively.
`COc1ccc2c(c1OC)C(=O)N1c3ccccc3C(=O)N(c3ccccc3)C21` (stereo not given): the inhibition in assay [1] was 112%; in assay [2] it was 102%.
For the compound `Cc1ccc(-c2n[nH]c(=S)n2/N=C/c2ccncc2)cc1`, the inhibition worked out at 111% in assay [1] and 96% in assay [2].
In the same order, the values of `Oc1ccc(C[C@H]2CNC(=S)N2CC2CCCN2C[C@H](Cc2ccc(O)cc2)N2C[C@H](Cc3ccc(O)cc3)N(CC3CCCCC3)C2=S)cc1` (stereo not given in full) are 101% and 105%.
With `O=S(=O)(c1ccc(Br)cc1)c1cnc2ccccc2n1`, the inhibition came out at 100% in assay [1] and 106% in assay [2].
On the same counts, the results for `CC1=C(/C=C/C(C)=C/C=C/C(C)=C\C(=O)O)C(C)(C)CCC1` are 100% and 71.7%.
For `O=C1CC(=O)OC(c2ccc([N+](=O)[O-])cc2)O1`, the inhibition in assay [1] is 101%; in assay [2], 94.3%.
As to `CCOC(=O)Nc1nc(-c2ccccc2)c(C(=O)c2ccccc2)s1`, the inhibition in assay [1] is 99.4%; in assay [2] it was 78.8%.
For `O=C(NNC(=S)Nc1cccc(C(F)(F)F)c1)c1cccc(Cl)c1`, the inhibition came out at 115% in assay [1] and 93.8% in assay [2].
Take `CCOC(=O)c1c(C)c2c(=O)[nH]cnc2n1-c1ccccc1`: the inhibition worked out at 110% in assay [1] and 104% in assay [2].
As to `CNC(=O)COC(=O)c1ccccc1C(=O)c1ccc(Cl)c([N+](=O)[O-])c1`, the inhibition in assay [1] is 103%; in assay [2] it was 102%.
Take `CCC(=O)c1ccc(O)c(CC=C(C)C)c1`: the inhibition in assay [1] is 114%; in assay [2], 97.8%.
Take `COc1ccc(CN(CCC(c2ccc(F)cc2)C2CCOC(C)(C)C2)C(=O)c2ccco2)cc1` (stereo not given): the results for the inhibition in assay [1] and in assay [2] were 105% and 111%, respectively.
Regarding `COCc1cc(S(=O)c2ccc(Cl)cc2)nc(C)n1` (stereo not given), the values for the inhibition in assay [1] and in assay [2] were 103% and 105%, respectively.
For `CN(CCC#N)C(=O)COC(=O)c1ccccc1C(=O)c1ccc(Cl)c([N+](=O)[O-])c1`, the inhibition was 96.7% in assay [1] and 105% in assay [2].
Regarding `O=C1NCCc2c1[nH]c1c(Cl)ccc(Cl)c21`, the inhibition in assay [1] is 101%; in assay [2] it was 113%.
For the compound `COc1ccc(Nc2nccc(-c3cccc(N)c3)n2)cc1`, the results for the inhibition in assay [1] and in assay [2] were 103% and 117%, respectively.
Take `CCCn1c(-c2nonc2N)nc2ccccc21`: the values for the inhibition in assay [1] and in assay [2] were 99.6% and 95.5%, respectively.
With `COc1ccc(-c2cc(NC=O)c3ncc(-c4ccc(OC)c(OC)c4)n3c2)c(OC)c1`, the inhibition in assay [1] came out at 95.1%; in assay [2], 86.2%.
Take `O=C(CCC1COc2ccccc2O1)Nc1ccc(Cl)cn1` (stereo not given): the results for the inhibition in assay [1] and in assay [2] were 104% and 112%, respectively.
As for `COc1ccc(-c2cc(NC=O)c3ncc(-c4cc(OC)c(OC)c(OC)c4)n3c2)cc1`, the inhibition in assay [1] turned out to be 50.1%; in assay [2], 53.5%.
For the compound `COc1cc(/C=N/NC(=O)Nc2cccc3nsnc23)cc(OC)c1OC`, the results for the inhibition in assay [1] and in assay [2] were 89.7% and 82.7%, respectively.
Consider `CCC1=Nc2cc(C(=O)NCc3ccco3)ccc2Sc2ccc(C)cc21`, for which the inhibition is 99.5% in assay [1] and 92.2% in assay [2].
On the same counts, the results for `COCCCN=C1NN=C(c2cc(C)n(Cc3ccccc3Cl)c2C)CS1` are 88.6% and 106%.
As to `COc1ccc(-n2c(C)cc3cc(OC(C)=O)ccc32)cc1`, the inhibition amounted to 86.5% in assay [1] and 70.9% in assay [2].
As to `CNC(=O)c1ccc(NC(=O)C2CCN(c3ncnc4sc(C)c(C)c34)CC2)cc1`, the inhibition in assay [1] came out at 85.3%; in assay [2], 72%.
On to `COc1ccc(-n2nnnc2S(=O)(=O)Cc2ccc(C(=O)O)cc2)cc1`, for which the inhibition in assay [1] worked out at 74.7%; in assay [2] it was 102%.
Turning to `c1nc(N2CCOCC2)c2c3c(sc2n1)CCCC3`, the inhibition was 98.5% in assay [1] and 107% in assay [2].
Consider `Brc1ccc2ncnc(NCc3ccccc3)c2c1`, for which the inhibition in assay [1] worked out at 108%; in assay [2] it was 104%.

In general, inhibition refers to the change of the read-out against control, counted positive when it falls.
